Measured values published in PubChem BioAssay AID623992 (NMMLSC, 2012).
Potency and affinity values are given separately. Calls of active or inactive are those of the source.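 The calls were made as follows: active = compounds whose fitted half-maximal effective concentration for blocking dye efflux is below 100 µM; inactive = the rest.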

Each compound was assayed against Benomyl/methotrexate resistance protein (Candida albicans) (UniProt P28873) (assay: CaMdr1 efflux pump inhibitor potency, dose response, singleplex, Cherry Pick2 set (AID 623992)). Conditions: S. cerevisiae AD/CaMDR1, Nile Red efflux, flow cytometry; series mostly up to 100 µM.
Chain of Benomyl/methotrexate resistance protein (Candida albicans) (P28873 whole entry, looked up): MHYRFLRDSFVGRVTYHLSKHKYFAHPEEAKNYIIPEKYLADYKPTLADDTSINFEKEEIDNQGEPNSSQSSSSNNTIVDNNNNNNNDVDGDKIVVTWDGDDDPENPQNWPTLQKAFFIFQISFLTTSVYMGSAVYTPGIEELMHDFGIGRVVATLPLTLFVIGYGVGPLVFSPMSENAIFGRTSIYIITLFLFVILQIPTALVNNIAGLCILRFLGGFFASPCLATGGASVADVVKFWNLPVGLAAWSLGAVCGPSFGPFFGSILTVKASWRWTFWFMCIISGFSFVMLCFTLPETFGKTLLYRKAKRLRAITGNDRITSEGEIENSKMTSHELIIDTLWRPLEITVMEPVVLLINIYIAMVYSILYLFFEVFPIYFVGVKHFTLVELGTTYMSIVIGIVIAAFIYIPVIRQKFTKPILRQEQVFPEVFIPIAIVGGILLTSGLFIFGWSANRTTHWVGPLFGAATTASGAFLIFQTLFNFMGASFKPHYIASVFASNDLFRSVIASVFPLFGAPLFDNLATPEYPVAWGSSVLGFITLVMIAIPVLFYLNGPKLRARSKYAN

outcome, inactive:
NC1=NC[C@H](Cc2ccc(O)cc2)N1CCc1cc(C(F)(F)F)cc(C(F)(F)F)c1
Cc1cc(C)c2sc(N(CCCN(C)C)C(=O)c3ccc(Br)s3)nc2c1
COc1ccc2c(c1)OC[C@H]1[C@H]2N2C(=O)c3ccc(C)cc3NC(=O)[C@@]2(C)[C@H]1c1ccccc1
COc1ccc(-c2sc3ccccc3c2-c2ccc(OCCN(C)C)cc2)cc1
NS(=O)(=O)c1ccc(N2N=C(c3ccccc3)CC2c2ccc(F)cc2)cc1 (stereo unspecified)
NS(=O)(=O)c1ccc(N2N=C(c3ccccc3)CC2c2ccc(Br)cc2)cc1 (stereo unspecified)
COc1ncccc1C(=O)NC1CCCc2c1cnn2-c1cc(C)cc(C)c1 (stereo unspecified)
CCN(CC)CCC(c1ccc(N(C)C)cc1)c1c(OC)cc(OC)c2ccc(=O)oc12 (stereo unspecified)
O=C(C1CCC(CNc2nc(=S)[nH]c3ccccc23)CC1)N1CCN(c2ccc(F)cc2)CC1 (stereo unspecified)
O=C(CSc1nnc(Cc2cccs2)n1Cc1ccco1)Nc1ccc(Br)cc1
Cc1ccc(C2CC(c3ccccc3)=NN2c2ccc(S(N)(=O)=O)cc2)cc1 (stereo unspecified)
N#CC(C(=O)NCc1ccccc1)c1nc2ccccc2nc1N1CCCC1 (stereo unspecified)
NC1=NC[C@H](Cc2ccc(O)cc2)N1CCCCC1CCCCC1
COc1ccc(S(=O)(=O)N(C)C[C@H]2Oc3c(NC(=O)NC4CCCCC4)cccc3C(=O)N([C@H](C)CO)C[C@@H]2C)cc1
COc1ccc(OC)c2sc(NC(=O)c3ccc(Br)s3)nc12
COc1ccccc1C(=O)OCCc1ccccc1
O=C(C1CCCN(c2ncnc3c2nc2n3CCCCC2)C1)N1CCN(c2ccccc2F)CC1 (stereo unspecified)
Cc1ccc2sc(N(CCCN(C)C)C(=O)c3ccc(Br)s3)nc2c1C
COc1ccc(C(=O)NC2CC(C)(C)Cc3c2cnn3-c2ccccc2)c(OC)c1 (stereo unspecified)
COc1ccc(CNC(=O)C(C#N)c2nc3ccccc3nc2N2CCN(C)CC2)cc1 (stereo unspecified)
Cc1ccc(N2CCN(C(=O)C3CCCN(c4ncnc5c4nc4n5CCCCC4)C3)CC2)c(C)c1 (stereo unspecified)
COc1ccc(C(=O)OCCc2ccc(O)cc2)cc1
C[C@@]12C(=O)Nc3cc(F)c(F)cc3C(=O)N1[C@H]1c3cc(Cl)ccc3OC[C@@H]1[C@@H]2c1ccccc1
O=C(C[n+]1cc(-c2ccc(F)cc2)n2c1CCC2)N1c2ccccc2Sc2ccccc21
O=C(Nc1ccccc1)C1=C[C@@H](c2ccc(C(F)(F)F)cc2)C[C@@H](OCCCCO)O1
Cc1ccc(C)c(N2CCN(C(=O)C3CCCN(c4ncnc5c4nc4n5CCCCC4)C3)CC2)c1 (stereo unspecified)
COc1ccc(C2CC(c3ccccc3)=NN2c2ccc(S(N)(=O)=O)cc2)cc1 (stereo unspecified)
O=C(Nc1ccccc1)C1=C[C@H](c2ccccc2)C[C@H](OCCCCO)O1
COc1cc(OC)c2c(-c3ccccc3)cc(=O)oc2c1C(CCN1CCCC(C)C1)c1ccc(N(C)C)cc1 (stereo unspecified)
CC(C)C(=O)N1CCC2(CC1)Oc1ccc(Cl)cc1C(=O)C21CC(c2ccc(Cl)cc2)=NO1 (stereo unspecified)
Nc1ccc(C(=O)OCCc2ccccc2)cc1
